IL1B secr inh = inflammasome signaling inhibition, IL-1 beta readout. THP-1 LPS/ATP IL-1B secretion, AlphaLISA, 16 h; active compounds read low. activity change, % at 57.5 µM. 4.7% of 360,000 active; in the data active = activity change below about -50%; inconclusive = mostly about -30% to -49%
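Secreted IL-1B measured by AlphaLISA bead assay after 16 h compound exposure of THP-1 cells; compounds (final up to 57.5 uM) added 1 h before LPS (250 ng/mL) and ATP (1.25 mM) stimulation; lower signal means less secretion.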
DT40 TDP1 no CPT = qHTS for Inhibitors of human tyrosyl-DNA phosphodiesterase 1 (TDP1): qHTS in cells in absence of CPT. DT40 Tdp1-/- hTDP1 cells, no CPT, ATP luminescence, 48 h. Potency, µM (top dose mostly 46.2 µM), hits mostly inhibitors. 15% of 420,000 active; note: nearly all actives have a fitted effect of over 55% in size
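A cellular qHTS used chicken DT40 cells lacking endogenous Tdp1 but carrying stably transfected human TDP1. Compounds were applied without camptothecin, and cell growth kinetics were judged by ATP-dependent luminescence after ≥48 hr.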
DT40 TDP1 CPT = DT40-hTDP1 cell growth loss with CPT; chicken DT40 Tdp1-/-;hTDP1 cells + 20 nM CPT, ATP luminescence, 48 h; Potency, µM (highest dose often 46.2 µM), usual class: inhibitors; 12% of 420,000 active; AID 686979; note: nearly all actives have a fitted effect of over 55% in size
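Chicken DT40 Tdp1-/- cells complemented with human TDP1, 400 cells/well, exposed to compounds plus 20 nM camptothecin for at least 48 h at 37 C; viability read as ATP content by CellTiter-Glo luminescence.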
HT1080 IDH1KD tx = HT-1080 IDH1 knockdown cell toxicity (counter line) | Potency, µM (top dose mostly 46.1 µM), most hits filed as cytotoxic | AID 686971 | 2% of 360,000 active | HT-1080 IDH1 knockdown viability, ATP luminescence, 48 h
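Using the IDH1-knockdown HT-1080 line run in the same batch and compound series as the NT line, viability after 48 h at 37 °C was determined by CellTiter-Glo luminescence and expressed as % activity.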
HT1080-NT tox = kills 2HG-producing HT-1080-NT fibrosarcoma cells | Potency, µM (top dose mostly 46.1 µM), hits mostly cytotoxic | 1.6% of 360,000 active | HT-1080-NT fibrosarcoma viability, CellTiter-Glo ATP luminescence, 48 h;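 note: NT is the 2HG producing partner of a matched IDH1 knockdown line; nearly all actives have a fitted effect of over 55% in size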
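HT-1080-NT; 750 cells/well; 5% FBS RPMI; 48 h compound, 37 degrees C; CellTiter-Glo luminescence; curve fitting and curve-class assignment.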
Of the large screens only hits and unclear results are named; the others gave an inactive call. Only some compounds are listed: those with a hit (about 19% of all), similar ones and a draw of the others. Unless noted, calls come from the whole dose curve; as a rule, active = well fitted curve in the direction sought with a large enough effect; inconclusive = small, poorly fitted or top-dose-only effect, or another doubt; inactive = no such curve, though single readings can be large; an effect the other way counts as inactive or inconclusive.

CCOC(=O)C(=CNc1ccc2c(c1)c1ccccc1n2CC)C(=O)OCC	DT40 TDP1 no CPT 8.2µM, DT40 TDP1 CPT 14.6µM
COc1ccc(NC(=O)N2CC3(CCN(C(=O)c4ccc(OC)cc4)CC3)C2)cc1	none (no result: IL1B secr inh, HT1080 IDH1KD tx, HT1080-NT tox)
COc1ccccc1C(=O)NC(=O)CSc1nc(C)cs1	none
COc1ccc(NS(=O)(=O)c2cc(N/C(=N\S(=O)(=O)c3ccccc3)c3ccc(F)cc3)ccc2Cl)cc1	DT40 TDP1 no CPT inconclusive, DT40 TDP1 CPT inconclusive, HT1080 IDH1KD tx inconclusive, HT1080-NT tox inconclusive
OCCN(CCO)c1nc(-c2ccccc2)nc2c1oc1ccccc12	DT40 TDP1 no CPT inconclusive, DT40 TDP1 CPT 16µM
C/C(=N\Nc1nc2ccccc2[nH]1)c1cc2ccccc2o1	IL1B secr inh -95.2, DT40 TDP1 no CPT 18.4µM, DT40 TDP1 CPT inconclusive, HT1080 IDH1KD tx inconclusive, HT1080-NT tox inconclusive
Cc1ccc(NC(=O)/C=C/C(=O)O)c(NC(=O)c2ccccc2)c1	none
CN(C)S(=O)(=O)c1ccc(Cl)c(C(=O)Nc2cccc3ncccc23)c1	DT40 TDP1 no CPT inconclusive, DT40 TDP1 CPT inconclusive
CCCN(CCC)Cc1cc(=O)oc2cc(OC)ccc12	DT40 TDP1 no CPT inconclusive, DT40 TDP1 CPT inconclusive
Cc1[nH]c2ccccc2c1C(c1ccncc1)N1CCCCC1 (stereo not given)	DT40 TDP1 no CPT 16µM, DT40 TDP1 CPT 13µM
CCN(CC)C(=O)c1ccc(COc2ccccc2Cl)o1	DT40 TDP1 no CPT 16µM
C=CCNc1nc(NC(C)(C)CO)nc(OC)n1	none
CS(=O)(=O)c1ccc2nc(N)sc2c1	none
CCn1cc(S(=O)(=O)c2ccc(C)cc2)c(=O)c2cc(F)c(N3CCCCCC3)cc21	DT40 TDP1 no CPT 18µM, DT40 TDP1 CPT 16µM (no result: IL1B secr inh, HT1080 IDH1KD tx, HT1080-NT tox)
CC(C)c1ccc(NC(=O)C2CSC3(C)CCC(=O)N23)cc1 (stereo not given)	DT40 TDP1 CPT inconclusive
COCCN(Cc1nc2ccccc2c(=O)[nH]1)C(=O)COc1cccc(C(C)=O)c1	none
Cc1ccccc1NC(=O)/C=C/c1cccs1	DT40 TDP1 no CPT inconclusive, DT40 TDP1 CPT inconclusive
CCCNC(=O)c1ccccc1NC(=O)c1ccccc1N(C)S(=O)(=O)c1ccc(C)cc1	DT40 TDP1 no CPT 18µM, DT40 TDP1 CPT inconclusive, HT1080 IDH1KD tx inconclusive, HT1080-NT tox inconclusive
CCOc1ccc(C2C(C(=O)c3ccc(C)o3)=C(O)C(=O)N2c2cc(C)on2)cc1OC (stereo not given)	none
Cc1ccc(S(=O)(=O)N2CC3(O)CN(C(=O)OC(C)C)N(C(=O)OC(C)C)CC3(OC(=O)NCc3ccco3)C2)cc1 (stereo not given)	IL1B secr inh -56, DT40 TDP1 no CPT 21µM, DT40 TDP1 CPT inconclusive
N#CCCN(CCCN1CCOCC1)CN1C(=O)c2ccccc2C1=O	DT40 TDP1 no CPT inconclusive
COc1cc(C(CCN2CCN(c3ccccc3)CC2)c2c(OC)cc(OC)c3c(C)cc(=O)oc23)cc(OC)c1OC (stereo not given)	DT40 TDP1 no CPT 16.4µM, DT40 TDP1 CPT 16.4µM
O=C(COc1ccccc1)NC1CCCc2ccccc21 (stereo not given)	none
Cc1cccc(N2C(=O)C=CC2=O)c1	DT40 TDP1 no CPT 4.6µM, DT40 TDP1 CPT 2.6µM
CC(C)N(Cc1ccccc1)C(=O)C1CCCN(c2ncnc3c2nc2n3CCCCC2)C1 (stereo not given)	DT40 TDP1 no CPT 18.4µM, DT40 TDP1 CPT inconclusive
O=C(Nc1ccc(N2CCN(C(=O)c3ccccc3)CC2)cc1)c1ccc2c(c1)OCCO2	IL1B secr inh -94, DT40 TDP1 no CPT inconclusive, DT40 TDP1 CPT 21µM
Cc1ccc(S(=O)(=O)c2cn(Cc3ccccc3)c3cc(N4CCCC4)c(F)cc3c2=O)cc1	DT40 TDP1 no CPT 5.8µM, DT40 TDP1 CPT 5.8µM (no result: IL1B secr inh, HT1080 IDH1KD tx, HT1080-NT tox)
CC1S/C(=C(\C#N)C(N)=O)N(c2ccc(F)cc2)C1=O (stereo not given)	none
CC(C)Oc1ccc(CNC(=O)Nc2ccc3c(c2)N(C)C(=O)c2ccccc2S3)cc1	DT40 TDP1 no CPT 23µM, DT40 TDP1 CPT inconclusive (no result: IL1B secr inh, HT1080 IDH1KD tx, HT1080-NT tox)
Cc1noc(C)c1C(=O)N(C)C[C@@H]1OCc2ccccc2-c2c(n(C)c3ccccc23)C(=O)N([C@H](C)CO)C[C@H]1C	DT40 TDP1 no CPT 18µM, DT40 TDP1 CPT inconclusive
CC(=O)c1c(N2CCOCC2)nc2ccc(Cl)cc2c1-c1ccccc1	none
CC(=O)Nc1ccc(NC(=O)c2ccc([N+](=O)[O-])cc2Cl)cc1	none
O=C(C[C@H]1C[C@@H]2c3cc(NS(=O)(=O)c4ccccc4)ccc3O[C@@H]2[C@H](CO)O1)N1CCOCC1	none
COc1ccccc1-c1cc(C(F)(F)F)nc(S(=O)(=O)CCCC(=O)Nc2cccnc2Cl)n1	IL1B secr inh -110, DT40 TDP1 no CPT 4.6µM, DT40 TDP1 CPT 2.1µM, HT1080 IDH1KD tx 26µM, HT1080-NT tox 15µM
O=C1C(Nc2cccc(O)c2)=C(N2CCCCC2)C(=O)c2ccccc21	IL1B secr inh -83.6, DT40 TDP1 no CPT 7.31µM, DT40 TDP1 CPT 8.2µM, HT1080 IDH1KD tx inconclusive, HT1080-NT tox inconclusive
COc1ccc(OC2CCN(S(=O)(=O)c3ccc(C(C)=O)cc3)CC2)cc1	DT40 TDP1 CPT inconclusive
Cc1ccc(N=Nc2c(N)[nH]n3c(=O)cc(C)nc23)cc1	DT40 TDP1 no CPT 15µM, DT40 TDP1 CPT inconclusive
CCOC(=O)[C@H]1[C@H]2COc3cc(OC)ccc3[C@@H]2N2C(=O)c3cc(OC)c(OC)cc3NC(=O)[C@@]12C	DT40 TDP1 no CPT inconclusive
C[C@@H]1CN([C@H](C)CO)C(=O)c2cccc(NC(=O)Nc3ccc(F)cc3)c2O[C@H]1CN(C)C(=O)Nc1ccc(C(F)(F)F)cc1	IL1B secr inh -70, DT40 TDP1 no CPT inconclusive, DT40 TDP1 CPT inconclusive, HT1080 IDH1KD tx inconclusive, HT1080-NT tox inconclusive
COc1ccc(OCCN2CCC(C(=O)NC(c3ccc(Cl)cc3)c3cnccn3)CC2)cc1 (stereo not given)	IL1B secr inh -54.1, DT40 TDP1 no CPT inconclusive, DT40 TDP1 CPT inconclusive
CC(C)(C)Cc1c(-c2ccc(Br)cc2)nc2ccc(Cl)cn12	DT40 TDP1 no CPT inconclusive, DT40 TDP1 CPT 21µM, HT1080 IDH1KD tx inconclusive, HT1080-NT tox inconclusive
COCCCNC(=O)c1c(N)n(-c2ccc(S(N)(=O)=O)cc2)c2nc3ccccc3nc12	HT1080 IDH1KD tx inconclusive
Cc1ccccc1NC(=O)NCc1ccccn1	none
Cc1ccccc1CSc1cn(CC(=O)N2CCCCCC2)c2ccccc12	DT40 TDP1 no CPT 23µM, DT40 TDP1 CPT inconclusive (no result: IL1B secr inh, HT1080 IDH1KD tx, HT1080-NT tox)
CC(=O)N(CCc1cccc(C)c1)Cc1cc2cc(C)ccc2[nH]c1=O	DT40 TDP1 no CPT inconclusive, DT40 TDP1 CPT 14.6µM
CCOC(=O)C1=C(C)n2c(s/c(=C/c3cccc([N+](=O)[O-])c3)c2=O)=NC1c1ccc(O)c(OC)c1 (stereo not given)	IL1B secr inh -78, DT40 TDP1 no CPT 16µM, DT40 TDP1 CPT 16µM, HT1080 IDH1KD tx inconclusive
